Screens from PubChem BioAssay.
FBW7 act: human FBW7 E3 ligase activation, primary screen | AlphaScreen FBW7–phospho-cyclin E peptide binding, activator screen | normalized activity (activation), % at 26.1 µM | 650,000 compounds, 0.13% hits | AID 1259310; in the data active = normalized activity above about 1.9%;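 also: purified mutant Fbw7 with reduced substrate affinity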
MITF primary: human MITF inhibition, primary screen. AlphaScreen MITF homodimerization, bead proximity signal. 650,000 compounds, 0.91% hits. inhibition, % at 2.6 µM. O75030; in the data active = inhibition above about 50%;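 also: 0% = vehicle wells with protein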
Target sequence (O75030 whole entry, looked up): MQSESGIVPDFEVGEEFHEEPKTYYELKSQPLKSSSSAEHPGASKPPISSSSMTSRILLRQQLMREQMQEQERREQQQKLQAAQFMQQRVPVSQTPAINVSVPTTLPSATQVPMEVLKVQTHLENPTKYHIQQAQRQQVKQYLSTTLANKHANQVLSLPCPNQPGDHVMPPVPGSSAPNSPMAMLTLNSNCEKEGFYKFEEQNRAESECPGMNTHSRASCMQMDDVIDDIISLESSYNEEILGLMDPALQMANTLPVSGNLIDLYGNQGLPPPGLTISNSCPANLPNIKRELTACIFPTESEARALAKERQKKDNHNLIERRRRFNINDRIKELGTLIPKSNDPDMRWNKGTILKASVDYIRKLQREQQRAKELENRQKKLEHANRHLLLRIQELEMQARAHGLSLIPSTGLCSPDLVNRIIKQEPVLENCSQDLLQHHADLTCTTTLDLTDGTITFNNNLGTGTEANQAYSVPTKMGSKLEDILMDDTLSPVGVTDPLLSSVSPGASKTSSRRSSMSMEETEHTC
TEAD-YAP block: TEAD-YAP interaction inhibition; AID 1259422; inhibition, % at 9.12 µM; 640,000 compounds, 1.4% hits; HEK-TIYL cells, TEAD-Gal4/YAP UAS-luciferase luminescence; in the data active = inhibition above about 32%;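 also: 0% = median of test compound wells and 100% = reference inhibitor wells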
GPR151 activ: activators of human GPR151. Q8TDV0. PathHunter beta-arrestin GPR151 cells, luminescence. activation, % at 11.2 µM. 650,000 compounds, 1% hits. AID 1508602; in the data active = activation above about 4.9%;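 also: 0% = median of compound wells and 100% = cells with positive control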
MITF confirm: human MITF inhibition, confirmation; 4,700 compounds, 16% hits; inhibition, % at 2.6 µM; AlphaScreen MITF homodimerization, biotin/His-MITF beads; shares compounds with MITF primary;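 active = inhibition above a cutoff derived from the DMSO control wells, cut at about 28% in these data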;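 also: 0% = MITF dimer wells with DMSO only; inhibitors lower the bead chemiluminescence by keeping MITF from dimerizing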
AlphaScreen DR: AlphaScreen optical interference, dose response counter-screen; shares compounds with MITF primary; AlphaScreen optical interference counterscreen, cell-free; IC50, µM; 480 compounds, 6% hits; call rule not given here
AlphaScreen intf2: counter-screen: compounds optically interfering with AlphaScreen; LysRS AlphaScreen counterscreen, signal interference, triplicate; 4,700 compounds, 7.6% hits; inhibition, % at 2.6 µM; shares compounds with MITF primary;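 active = inhibition above a cutoff derived from the DMSO control wells, cut at about 30% in these data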
Numbers without * were called inactive. Hits are enriched below; roughly 3.4% of the tested compounds scored in any of these assays.

What do the screens show for `COCCn1nnnc1C(C(C)C)N1CCSCC1` (configuration not stated)?
FBW7 act: 0; MITF primary: 59*; TEAD-YAP block: 5; GPR151 activ: 0; MITF confirm: 12; AlphaScreen intf2: 12

Results for CC(NCc1cccnc1)C(=O)Nc1ccccc1 (configuration not stated) ?
FBW7 act: 0; MITF primary: 75*; TEAD-YAP block: -1; GPR151 activ: -1; MITF confirm: 11; AlphaScreen intf2: 10

Results for N#Cc1cc2cc3c(cc2nc1NCCCNC(=O)Nc1ccc(F)cc1)OCO3 ?
FBW7 act: 0; MITF primary: 3; TEAD-YAP block: -3; GPR151 activ: 0

What do the screens show for `COC(=O)c1ccc(C2C3(C#N)C(N)=NC(OC)(OC)C23C#N)cc1` (configuration not stated)?
FBW7 act: 0; MITF primary: 13; TEAD-YAP block: 4; GPR151 activ: -1

What do the screens show for `CC1(C)C(=O)C2(CCCCC2)C(=O)OC1c1ccccc1[N+](=O)[O-]` (configuration not stated)?
FBW7 act: 0; MITF primary: 5; TEAD-YAP block: -5; GPR151 activ: 0

What do the screens show for `CN(Cc1ccc(F)cc1)c1ccc(OCC(=O)N2CCSCC2)nn1`?
FBW7 act: 0; MITF primary: 4; TEAD-YAP block: 9; GPR151 activ: 0

Results for O=[N+]([O-])c1ccccc1S(=O)(=O)N1CCN(Cc2ccccc2Br)CC1 ?
FBW7 act: 0; MITF primary: 65*; TEAD-YAP block: 6; GPR151 activ: 0; MITF confirm: 0; AlphaScreen intf2: 17

What do the screens show for `OCc1ccc(-c2cnn3c(NCCc4cccnc4)ccnc23)cc1`?
FBW7 act: 1; MITF primary: 12; TEAD-YAP block: -5; GPR151 activ: 0

Results for CN1C(=O)N(C)c2cccc3cccc1c23 ?
FBW7 act: 0; MITF primary: 1; TEAD-YAP block: -17; GPR151 activ: -1

Results for CC1=NN(c2cccc(C(=O)O)c2)C(=O)C1 ?
FBW7 act: 0; MITF primary: 60*; TEAD-YAP block: -2; GPR151 activ: 0; MITF confirm: 14; AlphaScreen intf2: 25

How did O=C(O)c1nsnc1C(O)C(O)C(=O)O (configuration not stated) do in these assays?
FBW7 act: 0; MITF primary: 68*; TEAD-YAP block: -1; GPR151 activ: -1; MITF confirm: -7; AlphaScreen intf2: 1

What do the screens show for `COc1cccc(CN2CCN(C(=O)c3cccc(OC)c3OC)CC2)c1`?
FBW7 act: 0; MITF primary: 54*; TEAD-YAP block: 5; GPR151 activ: 0; MITF confirm: 9; AlphaScreen intf2: 7

Results for CC(C)C[C@@H]1NC(=O)[C@H]2CN(C(=O)NC3CCCCC3)CCN2C1=O ?
FBW7 act: 0; MITF primary: 80*; TEAD-YAP block: 11; GPR151 activ: -1; MITF confirm: 75*; AlphaScreen DR: >6.5; AlphaScreen intf2: -13

What do the screens show for `CCN(CC)C(=O)CN1CCN(c2ncccn2)CC1`?
FBW7 act: 0; MITF primary: 56*; TEAD-YAP block: 0; GPR151 activ: 1; MITF confirm: 18; AlphaScreen intf2: 10

How did CC(C)C[C@@H]1NC(=O)[C@@H]2C[C@H](NCc3ccccc3F)CN2C1=O do in these assays?
FBW7 act: 0; MITF primary: 21; TEAD-YAP block: -8; GPR151 activ: -1

How did O=[N+]([O-])c1ccc(S(=O)(=O)N2CCN(Cc3ccc(Br)cc3)CC2)cc1 do in these assays?
FBW7 act: 0; MITF primary: 61*; TEAD-YAP block: 6; GPR151 activ: -2; MITF confirm: 21; AlphaScreen intf2: 36*

What do the screens show for `CCCCn1c(C)cn2c3c(=O)n(CC(N)=O)c(=O)n(C)c3nc12`?
FBW7 act: 0; MITF primary: -1; TEAD-YAP block: 1; GPR151 activ: 0

What do the screens show for `CC(C)N(C(=O)CNCCN1CCOCC1)c1ccccc1`?
FBW7 act: 0; MITF primary: 72*; TEAD-YAP block: 1; GPR151 activ: 0; MITF confirm: -5; AlphaScreen intf2: 1

How did COc1ccc(CCCC(=O)Nc2ccc(C)cc2C)cc1C do in these assays?
FBW7 act: 0; MITF primary: 8; TEAD-YAP block: -2; GPR151 activ: 1

How did CC1CCc2cc(F)ccc2N1S(=O)(=O)c1cccc2cccnc12 (configuration not stated) do in these assays?
FBW7 act: 0; MITF primary: 0; TEAD-YAP block: 7; GPR151 activ: 3

Results for Cc1cc(Cl)cc(C)c1OCCOCCNC(C)(C)C ?
FBW7 act: 0; MITF primary: 67*; TEAD-YAP block: 3; GPR151 activ: 0; MITF confirm: -11; AlphaScreen intf2: -9

Results for COc1cc(C(=O)Nc2c(C)nc3cc(C)ccn3c2=O)cc(OC)c1OC ?
FBW7 act: 0; MITF primary: 5; TEAD-YAP block: 8; GPR151 activ: -1

How did COCCNc1cc(-c2ccccn2)nc(-c2ccccn2)n1 do in these assays?
FBW7 act: -1; MITF primary: 116*; TEAD-YAP block: 22; GPR151 activ: 1; MITF confirm: 118*; AlphaScreen intf2: 100*

Results for COc1ccc(NC(=O)Cn2nnc(-c3ccccc3Cl)n2)cc1S(N)(=O)=O ?
FBW7 act: 0; MITF primary: -7; TEAD-YAP block: 6; GPR151 activ: -1

How did COc1ccccc1CN1CCN(C(=O)c2cccnc2)CC1 do in these assays?
FBW7 act: 0; MITF primary: 57*; TEAD-YAP block: 0; GPR151 activ: 1; MITF confirm: 6; AlphaScreen intf2: -8

Results for O=C(c1ccc(F)cc1)N1CCN(C2CCN(Cc3ccccc3)CC2)CC1 ?
FBW7 act: 1; MITF primary: 57*; TEAD-YAP block: 13; GPR151 activ: -2; MITF confirm: 9; AlphaScreen intf2: 18

What do the screens show for `COc1ccc(Br)cc1CN1CCN(C(=O)c2ccccc2F)CC1`?
FBW7 act: 1; MITF primary: 65*; TEAD-YAP block: -3; GPR151 activ: -3; MITF confirm: 5; AlphaScreen intf2: 15

What do the screens show for `Cc1nn(C)c(C)c1/C=C(/C(=O)C(C)C)n1cncn1`?
FBW7 act: 0; MITF primary: 33; TEAD-YAP block: 4; GPR151 activ: 1

How did COc1cccc(N2CCN(CC(O)COCC3=CCC4CC3C4(C)C)CC2)c1 (configuration not stated) do in these assays?
FBW7 act: 0; MITF primary: 73*; TEAD-YAP block: 6; GPR151 activ: 0; MITF confirm: 2; AlphaScreen intf2: -1
